# Only some compounds are listed: those with a hit (about 11% of all), similar ones and a draw of the others.
# Pf growth 96h – inhibits malaria parasite growth, 96 h; P. falciparum luciferase reporter growth, 96 h; Potency, µM (series often up to 28.7 µM), without a hit: at the highest dose activity change, negative = inhibition, hits mostly inhibitors; 6.9% of 320,000 active
#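 Compounds incubated with erythrocytes infected by luciferase-expressing P. falciparum (2% hematocrit, 0.05% parasitemia final) for 96 hours, 37 C in 5% CO2. Growth inhibition scored as decreased luciferase luminescence.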
# AMA1 RON2 block – inhibitors of Plasmodium falciparum AMA1-RON2 interaction. 0.2% of 360,000 active. AID 720542. AlphaScreen AMA1-biotinylated RON2 peptide binding. Potency, µM (series often up to 58.2 µM), for inactives: at the highest dose activity change, negative = inhibition, usual class: inhibitors;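 note: 0% = vehicle wells and -100% = peptide control; nearly all actives have a fitted effect of over 45% in size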
#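 AMA1 (3D7) with his tag at 25 nM final met compounds first, then biotinylated RON2 peptide at 25 nM; detection used donor plus acceptor beads, 10 µg/mL apiece, read by AlphaScreen after 30 min at room temperature.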
# Pf growth 48h – inhibits P. falciparum growth in the first generation, 48 h; P. falciparum luciferase growth in erythrocytes, 48 h; Potency, µM (titrated, usually from 28.7 µM), inactives show top-dose activity change, negative = inhibition, hits mostly inhibitors; 5.9% of 310,000 active; AID 504832
#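 In quantitative HTS format, infected erythrocytes bearing luciferase-reporter parasites were treated for a single generation at 37 C. Luminescence after adding detection reagent served as the growth measure.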
# HCV inhibitor – HCV inhibition. AID 651820. Potency, µM (top dose mostly 41.8 µM), for the others: top-dose activity change, negative = inhibition, most hits filed as inhibitors. Huh7.5.1 HCVcc-Cre infection, luciferase reporter, 44 h. 3.4% of 340,000 active
#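 After 44 h co-culture of compound, cells and HCVcc-Cre (~0.5 moi), substrate is added for 15 min at room temperature and luciferase measured over 15 sec. Cells were seeded at 1,000/well and pre-cultured 4 h.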
# * hit, by the source's call; ? = inconclusive; . = no result given; [ ] = remark or other dose. Calls come from the whole dose curve; as a rule, active = well fitted curve in the direction sought with a large enough effect; inconclusive = small, poorly fitted or top-dose-only effect, or another doubt; inactive = no such curve, though single readings can be large; an effect the other way counts as inactive or inconclusive. Unless noted, % is set by controls: 0 for no effect and ±100 for the full control effect; potency is the fitted concentration of half-maximal effect.
SMILES,Pf growth 96h,AMA1 RON2 block,Pf growth 48h,HCV inhibitor
COCCNC(=S)Nc1cccc2cnccc12,0.0%,-0.6%,19.6%,?
COCCn1nnnc1C(C(C)C)N(Cc1cccnc1)Cc1ccccc1Cl (stereo not given),-0.4%,3.2%,10.4µM*,?
FC(F)(F)c1ccc(Oc2ccc3cc(Br)ccc3c2)nc1,?,29.3%,?,-5.7%
Cc1cc(C)c(-c2c(N)cc(Br)cc2Br)c(N)c1,.,-5.8%,.,?
O=C(CN1CCN(C(c2ccccc2)c2ccccc2)CC1)N1CCN(c2ccccc2)CC1,?,-18.5%,11.7µM*,?
O=C(c1cc(-c2ccc(Br)cc2)nc2ccccc12)N1CCC1,4.15µM*,-6.4%,3.29µM*,?
Cc1cc(-c2ccc3c(c2)COc2c4ccccc4nn2-3)on1,.,4.2%,.,30.6%
O=C1C(=C(I)I)c2ccccc2-c2ccccc21,.,?,.,8.91µM*
CCCC(=O)Nc1nc2c(OC)ccc(OC)c2s1,16.8%,-5.6%,.,8.91µM*
Cc1ccc(C)c(OCc2nc3ccc(S(=O)(=O)Nc4c(C)n(C)n(-c5ccccc5)c4=O)cc3[nH]2)c1,5.22µM*,18.8%,11.7µM*,5.9%
COC(=O)N/N=C/c1ccccc1OCc1ccccc1,0.0%,1.5%,1.9%,-1.0%
O=C(NCc1ccccc1)C1=C[C@@H](c2ccccc2)C[C@@H](OCc2ccc(CO)cc2)O1,9.28µM*,-4.4%,?,?
COc1ccc(C(=O)CC(=O)C(=O)Nc2cc(C)ccc2C)cc1,9.28µM*,38.8%,.,-7.6%
O=C1CN(C(=O)c2ccc(Br)o2)C(c2ccccc2)c2cc(F)ccc2N1 (stereo not given),11.7µM*,-5.6%,.,1.4%
CN(CC(O)Cn1c2ccccc2c2ccccc21)S(C)(=O)=O (stereo not given),-20.9%,18.7%,?,11.7%
CCCCN1CC2=C(C1=O)C(c1ccc(O)cc1)NC(=O)N2C (stereo not given),-46.3%,2.4%,-5.3%,19.2%
CN(C)c1ccc(C(CNC(=O)c2ccc(-c3ccccc3)cc2)N2CCOCC2)cc1 (stereo not given),?,.,13.1µM*,7.7%
CCOC(=O)c1sc(=S)n(-c2ccccc2OC)c1N,6.57µM*,-10.0%,-14.2%,-13.6%
CCCS(=O)(=O)c1nc(S(=O)(=O)c2ccc(C)cc2)c(N2CCN(CCO)CC2)s1,?,1.7%,-28.6%,14.8%
CCOc1ccccc1CN1CCNC(=O)C1CC(=O)NCCCn1cccn1 (stereo not given),11.7µM*,28.5%,-10.1%,5.5%
O=C(c1ccc2c(=O)n(CCc3ccccc3)c(=O)[nH]c2c1)N1CCN(c2ccccc2)CC1,?,2.5%,?,-27.1%
CO[C@H]1C[C@@H]2CC[C@@H](C)[C@@](O)(O2)C(=O)C(=O)N2CCCC[C@H]2C(=O)O[C@H]([C@H](C)C[C@@H]2CC[C@@H](O)[C@H](OC)C2)CC(=O)[C@H](C)C=C(C)[C@@H](O)[C@@H](OC)C(=O)[C@H](C)C[C@H](C)C=CC=CC=C1C,0.928µM*,.,5.22µM*,.
CC1CC2C3CCC4=CC(=O)C=CC4(C)[C@@]3(Cl)C(O)CC2(C)C1(O)C(=O)CO (stereo not given in full),.,-5.3%,.,10.3%
O=C(NCc1ccccc1Cl)c1ccc(CSc2nc3ccncc3[nH]2)cc1,?,-9.8%,11.7µM*,-5.1%
COc1ccc(CNC(=O)c2cc(S(=O)(=O)N3CCCCC3)ccc2N2CCOCC2)cc1OC,.,-6.5%,.,11.9%
SMILES,Pf growth 96h,AMA1 RON2 block,Pf growth 48h,HCV inhibitor
COc1ccc(-c2cn[nH]c2-c2ccc(OCC(=O)NN)cc2O)cc1OC,?,62.1%,?,12.9%
CC(C)[C@H](NS(=O)(=O)c1ccccc1F)C(=O)OCC(=O)Nc1cccc(S(N)(=O)=O)c1,.,-1.5%,.,8.7%
COC(=O)c1c(NC(=O)c2cccc(S(=O)(=O)N3CCN(C)CC3)c2)sc(C)c1C,11.7µM*,-0.3%,?,?
Cc1cc(C)c(S(C)(=O)=O)c(Oc2ccc(C(C)(C)C)cc2)n1,?,-3.8%,?,-35.9%
CCCCn1c(=O)[nH]c(=O)c2c(C(=O)OCC)cc(-c3cccs3)nc21,-19.9%,-2.7%,0.0%,10µM*
CCOC(=O)c1[nH]c2ccccc2c1NC(=O)c1ccc(S(=O)(=O)N2CCOCC2)cc1,14.7µM*,-1.7%,?,3.5%[8.37 µM]
Cc1cccc(N2CCN(C(=O)CCCn3c(=O)c4cccn4c4cccnc43)CC2)c1C,11.7µM*,-2.5%,?,?

# Screening data as filed in PubChem.
